LMP1 NFkB inh: EBV LMP1-driven NF-kappaB luciferase reporter inhibitors, primary screen, cell-based, luminescence, single point; AID 504558, 2011; actives 0.69% (n = 350,000); LMP1-induced NF-kappaB luciferase reporter cells; inhibition, % at 12.5 µM; in the data active means inhibition above about 41%; inconclusive means no clear call, values can overlap the other calls
LGR2 antag: inhibitors of bursicon-induced LGR2 CRE-luciferase signal, primary screen, cell-based, HEK293, CRE-luciferase reporter, bursicon stimulation; actives 0.35% (n = 380,000); Drosophila bursicon receptor LGR2 (rickets); bursicon-stimulated, 4 h; inhibition, % at 9.99 µM;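 active means drop in luminescence signal, shown as inhibition above about 50% in the replicate tests, limit read from the data, passing the limit was not always enough; inconclusive means probably only some replicates passing the limit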;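 further: agonist challenge used bursicon conditioned medium at about half maximal strength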
MITF TRPM1 inh: inhibitors of MITF-dependent TRPM1 promoter reporter, primary screen, cell-based, SK-MEL-5, single point, luciferase; SK-MEL-5 TRPM1 promoter luciferase, 24 h; inhibition, % at 12.5 µM; actives 0.83% (n = 330,000); AID 488899, 2010;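 active means mean inhibition across replicates of 60% or more, whatever share of single replicates reaches that level; inconclusive means some that reach 60%, reason not given; inactive means mean inhibition across replicates below 60%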
PAX8 reporter: inhibitors of PAX8-driven TPO luciferase reporter, primary screen, RMG-I cells, single concentration. SteadyGlo, 24 h. inhibition, % at 12.6 µM. actives 1.2% (n = 360,000);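 active means mean replicate inhibition at least 60% with every replicate also reaching 60%; inconclusive means only one of the two criteria is met; inactive means mean below 60% and not all replicates reaching 60%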;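 further: luciferase light reporting Pax8 driven TPO promoter activity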
EWS-Fli block: EWS/Fli-driven NR0B1 reporter inhibitors, primary screen, A673 cells, NR0B1 luciferase, luminescence, MLPCN library. viability-normalised. AID 651661, 2012. actives 0.67% (n = 350,000). inhibition, % at 12.6 µM;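 active means mean inhibition of at least 50% after viability correction, with every replicate also passing that limit; inconclusive means mean reaches 50% but only one of two replicates passes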;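 further: firefly luciferase signal divided by Alamar Blue viability fluorescence both relative to DMSO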
PGC1a acetyl inh: inhibitors of PGC1a acetylation signal, primary screen, cell-based, U2OS, AlphaScreen, inhibitor mode; AID 651687, 2012; AlphaScreen anti-acetyl-lysine; with virally co-expressed GCN5 acetyltransferase; actives 0.17% (n = 350,000); inhibition, % at 15.6 µM;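 active means every replicate shows inhibition of at least 40%; inconclusive means mean inhibition at least 40% but some replicate below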
Each line names hits and unclear results; the compound was inactive in the other large screens. Shown are actives, neighbours in structure and some others; about 2.2% of the full set was active somewhere.

COC(=O)[C@]12CCCCC=C1N(Cc1ccco1)C(=O)[C@H](CC(=O)N1CCN(C(=O)c3ccco3)CC1)C2	PAX8 reporter 85 (no result: LMP1 NFkB inh, MITF TRPM1 inh, PGC1a acetyl inh)
CCC(=O)N[C@@H]1CC[C@@H](CC(=O)NCc2ccccc2OC)O[C@@H]1CO	none (no result: LMP1 NFkB inh, MITF TRPM1 inh)
O=C(C[C@H]1CC[C@H]2[C@@H](COC[C@@H](O)CN2S(=O)(=O)c2ccc(F)cc2)O1)NCC1CC1	none (no result: LMP1 NFkB inh, MITF TRPM1 inh)
Cc1ccc(S(=O)(=O)N(C)C[C@@H]2Oc3ccc(NC(=O)CCC(F)(F)F)cc3CC(=O)N([C@@H](C)CO)C[C@@H]2C)cc1	EWS-Fli block 66
Cc1cc(C)c2c(c1)/C(=N/NC(=O)c1cc(C)oc1C)CCC2	PAX8 reporter 99 (no result: PGC1a acetyl inh)
CN(C)CC(=O)N1CCCCN2[C@H](C1)[C@H](c1ccc(/C=C/c3ccccc3)cc1)[C@@H]2CO	none (no result: LMP1 NFkB inh, MITF TRPM1 inh)
C[C@H]1CN([C@@H](C)CO)C(=O)c2cc(/C=C/c3ccccc3)cnc2O[C@H]1CN(C)C	none (no result: LMP1 NFkB inh, MITF TRPM1 inh, PAX8 reporter)
COc1ccc(NC(=O)N2CCCCN3[C@H](C2)[C@@H](c2ccc(C#Cc4ccccc4)cc2)[C@@H]3CO)cc1	PAX8 reporter 92 (no result: LMP1 NFkB inh, LGR2 antag, MITF TRPM1 inh)
C[C@@H]1CN([C@@H](C)CO)C(=O)Cc2cc(NS(C)(=O)=O)ccc2O[C@@H]1CN(C)Cc1ccccc1	none (no result: LMP1 NFkB inh, MITF TRPM1 inh)
N#Cc1ccc(-c2ccc(C3[C@@H]4CN(C(=O)Nc5ccc(C(F)(F)F)cc5)C[C@H]3N4)cc2)cc1 (some centres not stated)	none (no result: LMP1 NFkB inh, MITF TRPM1 inh)
O=C(CN1CCN(S(=O)(=O)c2ccc(F)cc2)CC1)Nc1cccc(C(F)(F)F)c1	LMP1 NFkB inh 74 (no result: PAX8 reporter, EWS-Fli block)
Cn1c(=O)[nH]c(=O)c2c1nc(CN1CCN(c3cccc(Cl)c3)CC1)n2CCCc1ccccc1	none
COc1ccccc1N1CCN(C2=Nc3cccc4cccc2c34)CC1	none
COc1ccc(-c2ccccc2C2Cc3nnccc3CN2)cc1 (configuration not stated)	PAX8 reporter 72 (no result: LMP1 NFkB inh, MITF TRPM1 inh, PGC1a acetyl inh)
O=C(c1ccccc1)C1OC1C(=O)c1ccccc1 (configuration not stated)	PAX8 reporter 72
Cc1cccc(C(=O)NCN2CCN(c3ccccc3C#N)CC2)c1	LMP1 NFkB inh 82
CCCCn1c(N)c(N(CCC)C(=O)C2CCCC2)c(=O)[nH]c1=O	none
CC(C)NC(=O)N1[C@H](CO)[C@@H]2c3ccccc3N(C(=O)c3ccc(F)cc3)C[C@@H]21	none (no result: LMP1 NFkB inh, MITF TRPM1 inh)
Oc1ccc(Oc2ccc3c(C(F)(F)F)cc(C(F)(F)F)nc3n2)cc1	LMP1 NFkB inh 48 (no result: LGR2 antag, EWS-Fli block)
CN(C)CC(=O)N1CCCCN2[C@@H](CO)[C@H](c3ccc(/C=C/c4ccccc4)cc3)[C@@H]2C1	PAX8 reporter 67 (no result: LMP1 NFkB inh, MITF TRPM1 inh)
C/C(=C\c1ccccc1F)C(=O)c1c(C)cc(C)[nH]c1=O	none
NC(=O)[C@H]1CC2(CC(c3cccc(NC(=O)COc4ccc(Cl)cc4)c3)=NO2)CN1C(=O)CC(c1ccccc1)c1ccccc1 (some centres not stated)	none
C[C@@H]1CN([C@H](C)CO)C(=O)c2cc(NC(=O)CCCN(C)C)ccc2O[C@@H](C)CCCCO[C@H]1CN(C)S(=O)(=O)c1ccc(Cl)cc1	none (no result: LMP1 NFkB inh, MITF TRPM1 inh)
CCCCCc1cc(=O)oc2c(C(CCN3CCCC(C)C3)c3ccc(N(C)C)cc3)c(OC)cc(OC)c12 (configuration not stated)	none (no result: LGR2 antag, PAX8 reporter, EWS-Fli block)
C[C@@H]1CCCCO[C@H](CN(C)S(C)(=O)=O)[C@H](C)CN([C@@H](C)CO)C(=O)c2cc(NC(=O)Cc3ccccc3)ccc2O1	none (no result: LMP1 NFkB inh, MITF TRPM1 inh)
CN(C(=O)COC(=O)/C=C/c1ccc2ccccc2n1)c1c(N)n(Cc2ccccc2)c(=O)[nH]c1=O	PAX8 reporter 86
O=C1C=C(c2ccccc2)C[C@@H](c2ccc3c(c2)OCO3)C1	none
CC1=CC(C)(C)N2C(=O)C(=Nc3ccc(O)cc3)c3cccc1c32	MITF TRPM1 inh 78
COc1cc(NC(C)CCCN)c2ncccc2c1 (configuration not stated)	PAX8 reporter 66 (no result: LGR2 antag)
COc1ccccc1C#Cc1ccc2c(c1)O[C@@H](CN(C)Cc1ccncc1)[C@H](C)CN([C@H](C)CO)S2(=O)=O	PAX8 reporter 99 (no result: LMP1 NFkB inh, MITF TRPM1 inh)
Cc1cccn2c(Nc3ccccc3)c(-c3ccccn3)nc12	none
